Assay outcomes (PubChem)
KDM5B inh: inhibitors of human KDM5B histone demethylase; KDM5B demethylase, FDH-coupled NADH fluorescence (FDH is formaldehyde dehydrogenase); Potency, µM (top dose mostly 57.7 µM), most hits filed as inhibitors; actives 2.6% (n = 220,000); AID 1347165; active = well fitted inhibition curve with a large enough effect; also: 0% is about no effect; nearly all actives have a fitted effect of over 70% in size
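Compound dilutions met 200 nM (final) KDM5BΔAP for 10 min at room temperature before substrate addition. The substrate mix held 12.5 µM H3K4me3 with cofactors 25 µM α-ketoglutarate and 50 µM Fe²⁺. NADH signal gain over 30 min defined activity.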
Numbers without * were called inactive; i = inactive. Only a selection was taken, and hits are over-represented in it overall. Potency is read from the fitted curve at half-maximal effect.

SMILES	KDM5B inh
Cc1noc2ncnc(N3CCN(Cc4ccc(F)c(F)c4)C(CCO)C3)c12 (configuration not stated)	i
CC(NCc1ccccc1C#N)c1ccccc1F (configuration not stated)	i
COC(=O)c1ccccc1NC(=O)Cn1cccc1-c1nc(-c2ccccc2)no1	28µM*
O=C(NC1CCCc2ccccc21)c1cccs1 (configuration not stated)	i
COc1ccc(C(=O)CSc2nnc(Nc3ccccc3F)s2)c(OC)c1	i
O=C(N/N=C/c1ccc(Oc2ccccc2)cc1)c1cccs1	i
COc1nccnc1NC1CCN(C(=O)Cc2ccsc2)CC1	32µM*
CC1(COc2ccccc2)COc2ccc(C(=O)NC3CCC(O)CC3)cc2N1 (configuration not stated)	32µM*
Cc1ccc(NC2(c3nnnn3-c3ccc(C)cc3)CCCC2)cc1	i
O=C(Cn1c(NCc2ccccc2)nc2ccccc21)N1CCCCC1	i
CNC(=O)c1cc(-c2ccc(Cl)cc2)n(-c2ccccc2)n1	i
O=C(c1ccc(Cl)c(S(=O)(=O)N2CCOCC2)c1)N1CCOCC1	i
Cc1cc(C)c(CNC(=O)c2cc(-c3ccccc3O)cc3c2OCCN3C(C)C)c(=O)[nH]1	25µM*
CS(=O)(=O)N1CCCCC1CCNc1nccc(-c2cccnc2)n1 (configuration not stated)	32µM*
Cc1cc(NC(=O)CCc2ncc(-c3ccc(Cl)cc3)o2)no1	i
O=S(=O)(Nc1cccc2c1CCCC2)c1ccccc1	i
O=C(NCC1CCCO1)c1cnc2c(c1)N(C(=O)CCc1ccccc1)CCC2 (configuration not stated)	i
CN(CC(=O)N1c2ccccc2OCC1c1ccccc1)Cc1nc2ccccc2c(=O)[nH]1 (configuration not stated)	i
O=C(c1ccccc1)c1ccc(O)cc1	i
C[C@@H](NC(=O)Nc1ccc(Cl)cc1)c1onc(-c2ccccc2)c1C(=O)O	i
COc1ccc(-c2[nH]nc3ncc(C(=O)N4CC(O)C4)nc23)c(C)c1	i
CC(NC(=O)C(C)(C)C)C(=O)N1CCN(c2ccccn2)CC1 (configuration not stated)	28µM*
COc1cc(F)ccc1-c1nccc2c(=O)cc(N(C)C3CCOCC3)oc12	40µM*
COc1ccc(Cl)cc1-c1ccc2c(c1)C(=O)N1CCN(C(=O)CC3(CC(=O)O)CCCC3)C[C@H]1C(=O)N2	i
CCCC[n+]1c(NCc2cc(Cl)ccc2[O-])[nH]c2ccccc21	i
SMILES	KDM5B inh
COc1ccc(-c2noc(C(=O)O)c2[C@@H](C)NC(=O)c2cc(C)n(C)n2)cc1	i
Cc1noc2c(N3CCN(C)CC3c3ccccc3)cc(-c3cccnc3)nc12 (configuration not stated)	i
Cn1cccc1C(=O)N1CCC(Cc2nc(C3CC3)n[nH]2)C1 (configuration not stated)	i
Cn1c(C(=O)NCCc2ccccn2)nc2nc(-c3ccccc3)c(Cl)cc21	35µM*
COc1cccc(-c2cc(-c3ccc(OC)nc3)c3cncn3c2)c1	32µM*
O=C1CC(c2ccccc2)N(C(=O)COc2ccc(F)cc2)CCCCCCN1 (configuration not stated)	i
Cc1ccc(-c2nc(C(=O)N3CCN(Cc4ccc5c(c4)OCO5)CC3)no2)cc1	i
Cc1ccc(NC(=O)c2cc3n(n2)CC(c2ccc(Cl)cc2)OC3)cc1 (configuration not stated)	20µM*
Cc1ccc(CNC(=O)CC2CCCN(c3cnn(C)c(=O)c3)C2)cc1 (configuration not stated)	i
COC(=O)[C@@H]1Cc2c([nH]c3ccccc23)[C@H]2C[C@@H](NCCNC(C)=O)C[C@@H](c3ccc(-c4ccccc4)cc3)N21	i
N#Cc1ccc(F)c(Cn2cnc3ccccc3c2=O)c1	i
COC(=O)c1ccc(/C=C(\C#N)C(=O)Nc2ccccc2C(=O)O)cc1	i
COCCNc1cc(-c2noc([C@@H]3CCCN3CC(C)C)n2)ccn1	32µM*
C[S+](=O)([O-])N1CCn2ncc(C(=O)Nc3ccc(Cl)cc3Cl)c2C1	i
CCOC(=O)c1cccc(NC(=O)N2CC[C@@H](CC(=O)Nc3nccs3)[C@@H](CC)C2)c1	i
N#Cc1c(SCC(=O)N2CCOCC2)nc(N2CCOCC2)c2c1CCCC2	i
COc1ccccc1Nc1ncc2c(n1)CN(C(=O)c1cccc(O)c1)CCN2	i
COc1ccc(CNC[C@H]2COCc3nc4cc(C(F)(F)F)ccc4n32)cn1	i
Cc1noc2c(NCCCn3ccnc3)cc(-c3cccs3)nc12	i
Cc1nc(C)c(C(=O)N2CCC(c3noc(-c4cnccn4)n3)C2)s1 (configuration not stated)	i
COc1ccc(C(CNC(=O)c2nn(C)c(=O)c3ccccc23)N(C)C)cc1 (configuration not stated)	i
CCCS(=O)(=O)N1CCCC(Cc2noc(-c3ccncc3)n2)C1 (configuration not stated)	i
CC(C)c1nc2c(c(-c3ccc(Cl)cc3)n1)CCN(CC1CCCCC1)CC2	35µM*
CC1(C(=O)NC2CCOCC2)CCCc2cnc(NCc3ccccc3)nc21 (configuration not stated)	40µM*
Cc1ccsc1C(=O)N1C[C@@H](Oc2cccnc2)C[C@@H]1C(=O)N1CCOCC1	i
SMILES	KDM5B inh
CO/N=C(\C)c1ccc(OCc2ccccc2)cc1	i
CCn1cc(S(=O)(=O)N2CCCCC2c2nc(CCOc3ccc(F)cc3)no2)cn1 (configuration not stated)	i
CCn1nc(CC(C)C)cc1C(=O)N1CCN(S(=O)(=O)CC)CC1	i
COCCNS(=O)(=O)c1cccc2c1CN(C(=O)CCn1cncn1)CC2	i
CCn1cc(-c2cc3c(cn2)CN(CCc2ccccc2)CCN3)cn1	35µM*
O=C(Nc1ccccc1C(=O)NCc1cccnc1)c1ccccc1Cl	i
COc1ccc2cc(/C=C(\NC(=O)c3ccccc3)C(=O)N3CCCC3)c(Cl)nc2c1	i
Cc1nc2scc(CC(=O)N3CCCC3)n2c(=O)c1-c1cc(C)n(-c2ccc(C(C)C)cc2)n1	25µM*
Cc1ccccc1C(=O)N[C@H]1[C@H](O)[C@H](O)C[C@@H]1c1ccc(N2CCOCC2)nc1	32µM*
OC1CC(c2cc(N3CCC(c4nc5ccccc5[nH]4)CC3)ncn2)C1 (configuration not stated)	i
CN1CCCC2(C1)CN(C)c1ccc(C(=O)NCCOc3ccccc3)cc12 (configuration not stated)	40µM*
Cc1cccc(C(=O)N[C@H]2CN(CCS(C)(=O)=O)C[C@@H]2C(C)C)c1	i
COC[C@@H]1CN(C(=O)c2ccc3[nH]ccc3c2)C[C@H]1c1nc(C)no1	i
CCOc1ccc(NC(=O)c2cnc(N3CCCC3)nc2C)cc1	i
O=C(C1=Cc2cc(Cl)ccc2OC1)N1CCN(S(=O)(=O)c2ccc(F)cc2)CC1	i
Cc1cccc(-c2nc(CSc3nc4ccncc4[nH]3)c(C)o2)c1	i
CC(C)(C)c1ccc(C(=O)NCCNC(=O)c2nc3ccccc3c(=O)[nH]2)cc1	i
COc1cc2c(cc1OC)C(C[C@H]1CN(S(=O)(=O)c3ccc(F)cc3)CC[C@H]1CC(=O)O)=NCC2	i
CC(C)OCCCNC(=O)c1ccc(Cn2ccn3nc4c(c3c2=O)CCCC4)cc1	i
